Source: article PMC7862700, “An all-to-all approach to the identification of sequence-specific readers for epigenetic DNA modifications on cytosine”

Columns and labels:
Test in all cases: DAPPL (digital affinity profiling via proximity ligation, sequencing); 10 mM Tris-HCl pH 7.5, 50 mM NaCl, 1 mM DTT, 4% glycerol, room temperature, 30 min; GST-TFs on glutathione beads, 16-mer random dsDNA library, 0.1% formaldehyde crosslink after washing; high values mean tight binding
Conditions in all cases: protein: recombinant; tags: N-terminal GST; dsDNA, one strand shown
FLI1 = target: T1, FLI1 (Homo sapiens, UniProt Q01543 1-452)
T1 sequence: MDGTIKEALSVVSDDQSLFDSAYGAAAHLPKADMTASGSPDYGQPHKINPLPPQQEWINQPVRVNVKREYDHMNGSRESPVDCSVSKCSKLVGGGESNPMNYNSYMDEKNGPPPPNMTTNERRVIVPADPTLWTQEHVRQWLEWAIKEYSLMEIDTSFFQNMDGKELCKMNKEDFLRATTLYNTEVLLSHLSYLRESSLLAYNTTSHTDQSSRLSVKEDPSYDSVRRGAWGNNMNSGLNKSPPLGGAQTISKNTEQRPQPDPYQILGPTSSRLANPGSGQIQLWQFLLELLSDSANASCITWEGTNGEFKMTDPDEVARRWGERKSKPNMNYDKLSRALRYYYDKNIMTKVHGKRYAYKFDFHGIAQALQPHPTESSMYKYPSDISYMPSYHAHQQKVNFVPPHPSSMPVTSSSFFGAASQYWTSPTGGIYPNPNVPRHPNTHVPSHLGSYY
Outline: (§1)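 After expression in yeast as GST fusions, human transcription factors were bound to glutathione beads, DNA-barcoded and mixed with a tag-only sample. The pools were incubated with 200 nmole of a 16-mer random double-stranded DNA library in Tris/NaCl/DTT/glycerol buffer (30 min, room temperature), washed and crosslinked with 0.1% formaldehyde. Proximity ligation with BsaI/T4 ligase ran for 1 h at 37 °C, before PCR amplification and sequencing on an Illumina NextSeq500. Binding signal is a hexamer's read frequency for a factor divided by its frequency for the tag-only sample.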

ELK1 = target: T2, ELK1 (Homo sapiens, UniProt P19419 1-428)
T2 sequence: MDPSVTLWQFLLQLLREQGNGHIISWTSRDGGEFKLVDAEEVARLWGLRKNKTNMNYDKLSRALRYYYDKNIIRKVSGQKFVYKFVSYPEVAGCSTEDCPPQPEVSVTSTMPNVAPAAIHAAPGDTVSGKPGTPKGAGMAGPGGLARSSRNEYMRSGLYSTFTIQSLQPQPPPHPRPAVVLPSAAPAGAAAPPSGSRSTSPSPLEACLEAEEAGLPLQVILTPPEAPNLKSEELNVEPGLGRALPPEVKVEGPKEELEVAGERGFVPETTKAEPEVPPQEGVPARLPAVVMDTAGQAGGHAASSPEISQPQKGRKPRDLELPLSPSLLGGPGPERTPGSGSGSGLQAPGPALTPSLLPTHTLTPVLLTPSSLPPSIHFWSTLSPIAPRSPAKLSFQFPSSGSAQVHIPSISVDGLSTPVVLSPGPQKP
Outline: as §1

GABPA = target: T3, GABPA (Homo sapiens, UniProt Q06546 1-454)
T3 sequence: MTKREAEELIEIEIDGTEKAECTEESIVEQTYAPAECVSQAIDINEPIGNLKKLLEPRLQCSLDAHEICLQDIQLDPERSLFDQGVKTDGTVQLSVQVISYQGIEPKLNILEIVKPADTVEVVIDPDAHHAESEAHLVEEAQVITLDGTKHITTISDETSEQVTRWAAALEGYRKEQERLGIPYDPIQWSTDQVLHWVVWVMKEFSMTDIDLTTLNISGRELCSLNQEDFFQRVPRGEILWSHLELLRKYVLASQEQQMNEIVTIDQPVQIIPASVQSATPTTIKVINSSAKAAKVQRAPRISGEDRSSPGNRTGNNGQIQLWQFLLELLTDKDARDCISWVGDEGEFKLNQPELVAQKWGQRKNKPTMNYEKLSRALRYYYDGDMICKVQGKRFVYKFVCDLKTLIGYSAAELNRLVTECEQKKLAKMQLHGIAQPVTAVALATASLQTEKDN
Outline: as §1

ELF1 = ELF1 (Homo sapiens, UniProt P32519 1-619)
Sequence of ELF1 (P32519 whole entry): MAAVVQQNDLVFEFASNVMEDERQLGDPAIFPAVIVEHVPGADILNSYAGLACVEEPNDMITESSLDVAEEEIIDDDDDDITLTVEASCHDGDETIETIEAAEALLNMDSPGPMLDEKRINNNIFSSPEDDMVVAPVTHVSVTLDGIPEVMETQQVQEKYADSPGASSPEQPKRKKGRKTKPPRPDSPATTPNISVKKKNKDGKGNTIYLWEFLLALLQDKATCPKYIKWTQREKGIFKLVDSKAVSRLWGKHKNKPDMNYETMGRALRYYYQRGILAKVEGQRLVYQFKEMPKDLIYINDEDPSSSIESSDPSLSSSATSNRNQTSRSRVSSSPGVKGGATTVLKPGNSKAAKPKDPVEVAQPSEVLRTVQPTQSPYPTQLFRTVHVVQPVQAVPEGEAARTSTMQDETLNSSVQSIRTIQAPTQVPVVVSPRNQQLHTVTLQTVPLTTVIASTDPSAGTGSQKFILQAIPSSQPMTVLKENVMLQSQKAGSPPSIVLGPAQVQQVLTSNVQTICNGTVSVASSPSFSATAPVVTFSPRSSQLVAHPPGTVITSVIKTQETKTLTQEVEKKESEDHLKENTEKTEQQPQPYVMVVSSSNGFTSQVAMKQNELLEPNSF
Outline: as §1

EHF = target: T4, EHF (Homo sapiens, UniProt Q9NZC4 1-300)
T4 sequence: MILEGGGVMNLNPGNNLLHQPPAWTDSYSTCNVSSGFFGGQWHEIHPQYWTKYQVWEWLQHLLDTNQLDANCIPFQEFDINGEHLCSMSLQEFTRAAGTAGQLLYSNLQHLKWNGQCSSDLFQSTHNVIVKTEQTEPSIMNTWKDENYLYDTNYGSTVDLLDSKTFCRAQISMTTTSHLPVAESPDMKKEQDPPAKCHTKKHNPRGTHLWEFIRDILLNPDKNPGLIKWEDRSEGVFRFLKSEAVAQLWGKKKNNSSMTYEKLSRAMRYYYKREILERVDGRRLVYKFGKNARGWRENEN
Outline: as §1

SPI1 = SPI1 (Homo sapiens, UniProt P17947 1-270)
Outline: as §1

ELK3 = target: T5, ELK3 (Homo sapiens, UniProt P41970 1-407)
T5 sequence: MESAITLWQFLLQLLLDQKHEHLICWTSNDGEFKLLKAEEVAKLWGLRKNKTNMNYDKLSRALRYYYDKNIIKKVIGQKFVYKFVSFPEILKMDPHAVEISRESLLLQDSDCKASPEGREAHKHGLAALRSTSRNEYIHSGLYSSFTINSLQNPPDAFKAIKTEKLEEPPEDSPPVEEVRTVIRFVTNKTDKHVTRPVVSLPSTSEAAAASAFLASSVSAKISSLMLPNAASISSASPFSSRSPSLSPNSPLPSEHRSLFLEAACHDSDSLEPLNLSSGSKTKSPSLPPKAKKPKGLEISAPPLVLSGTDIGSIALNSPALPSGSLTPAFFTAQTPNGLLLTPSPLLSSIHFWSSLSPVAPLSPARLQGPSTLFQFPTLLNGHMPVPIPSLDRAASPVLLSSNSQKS
Outline: as §1

FEV = target: T6, FEV (Homo sapiens, UniProt Q99581 1-238)
T6 sequence: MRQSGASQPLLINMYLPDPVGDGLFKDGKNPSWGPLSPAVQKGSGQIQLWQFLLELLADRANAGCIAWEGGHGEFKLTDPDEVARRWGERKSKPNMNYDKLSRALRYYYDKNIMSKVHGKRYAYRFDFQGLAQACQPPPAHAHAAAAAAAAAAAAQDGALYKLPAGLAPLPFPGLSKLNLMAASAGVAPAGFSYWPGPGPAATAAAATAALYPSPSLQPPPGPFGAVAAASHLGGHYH
Outline: as §1

ETV5 = ETV5 (Homo sapiens, UniProt P41161 1-510)
Sequence of ETV5 (P41161 whole entry): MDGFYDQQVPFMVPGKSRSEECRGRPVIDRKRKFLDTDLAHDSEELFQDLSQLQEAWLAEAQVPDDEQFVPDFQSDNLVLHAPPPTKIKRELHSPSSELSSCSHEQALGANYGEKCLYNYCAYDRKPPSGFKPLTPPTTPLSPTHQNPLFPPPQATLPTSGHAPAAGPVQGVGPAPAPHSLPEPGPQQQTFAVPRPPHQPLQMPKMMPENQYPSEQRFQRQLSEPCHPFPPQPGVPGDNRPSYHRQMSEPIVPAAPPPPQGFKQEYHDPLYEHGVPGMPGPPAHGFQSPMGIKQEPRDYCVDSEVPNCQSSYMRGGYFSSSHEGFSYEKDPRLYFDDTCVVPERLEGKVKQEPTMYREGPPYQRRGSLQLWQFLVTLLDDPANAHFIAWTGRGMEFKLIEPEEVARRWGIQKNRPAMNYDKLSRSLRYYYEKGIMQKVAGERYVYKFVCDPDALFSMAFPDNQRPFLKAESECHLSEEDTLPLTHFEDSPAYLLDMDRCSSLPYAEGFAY
Outline: as §1

SPIC = target: T7, SPIC (Homo sapiens, UniProt Q8N5J4 1-248)
T7 sequence: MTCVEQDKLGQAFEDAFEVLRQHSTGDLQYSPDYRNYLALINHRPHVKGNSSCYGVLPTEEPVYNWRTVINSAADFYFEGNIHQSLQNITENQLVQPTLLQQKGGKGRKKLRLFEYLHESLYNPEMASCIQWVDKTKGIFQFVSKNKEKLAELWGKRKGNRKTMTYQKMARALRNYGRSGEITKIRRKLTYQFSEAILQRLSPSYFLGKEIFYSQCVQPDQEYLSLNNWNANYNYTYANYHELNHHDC
Outline: as §1

ELF4 = ELF4 (Homo sapiens, UniProt Q99607 1-663)
Sequence of ELF4 (Q99607 whole entry): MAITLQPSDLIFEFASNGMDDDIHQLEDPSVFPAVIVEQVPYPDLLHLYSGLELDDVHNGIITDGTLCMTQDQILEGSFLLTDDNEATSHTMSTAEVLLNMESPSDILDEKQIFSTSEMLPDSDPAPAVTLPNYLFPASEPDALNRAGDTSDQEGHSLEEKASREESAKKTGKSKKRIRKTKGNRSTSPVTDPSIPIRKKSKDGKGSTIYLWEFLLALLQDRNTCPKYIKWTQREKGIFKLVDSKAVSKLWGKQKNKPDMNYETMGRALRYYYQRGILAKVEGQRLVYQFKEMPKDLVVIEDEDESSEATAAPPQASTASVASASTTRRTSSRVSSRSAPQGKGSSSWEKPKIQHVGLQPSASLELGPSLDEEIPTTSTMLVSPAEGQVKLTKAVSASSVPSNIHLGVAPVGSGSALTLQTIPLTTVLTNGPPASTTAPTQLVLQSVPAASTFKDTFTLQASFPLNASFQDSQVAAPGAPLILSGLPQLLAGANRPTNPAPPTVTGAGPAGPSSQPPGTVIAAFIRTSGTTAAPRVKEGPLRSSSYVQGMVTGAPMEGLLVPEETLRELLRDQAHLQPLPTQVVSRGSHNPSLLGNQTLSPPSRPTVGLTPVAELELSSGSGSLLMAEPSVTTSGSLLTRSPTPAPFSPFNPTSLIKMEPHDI
Outline: as §1

ETV1 = ETV1 (Homo sapiens, UniProt P50549 1-477)
Sequence of ETV1 (P50549 whole entry): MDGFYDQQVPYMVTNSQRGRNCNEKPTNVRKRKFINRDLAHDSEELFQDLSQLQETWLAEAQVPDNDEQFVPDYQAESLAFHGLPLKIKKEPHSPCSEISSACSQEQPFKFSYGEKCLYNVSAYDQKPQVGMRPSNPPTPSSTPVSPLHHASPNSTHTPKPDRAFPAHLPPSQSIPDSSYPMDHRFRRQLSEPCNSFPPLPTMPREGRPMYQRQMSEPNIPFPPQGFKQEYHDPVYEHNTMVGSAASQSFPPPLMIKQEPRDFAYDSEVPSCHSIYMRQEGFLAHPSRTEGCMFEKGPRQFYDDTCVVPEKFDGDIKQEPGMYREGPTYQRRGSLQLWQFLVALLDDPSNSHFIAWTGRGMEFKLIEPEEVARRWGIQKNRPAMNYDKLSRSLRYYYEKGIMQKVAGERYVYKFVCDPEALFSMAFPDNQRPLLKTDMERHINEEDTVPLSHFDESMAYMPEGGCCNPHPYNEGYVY
Outline: as §1

ERF = target: T8, ERF (Homo sapiens, UniProt P50548 1-548)
T8 sequence: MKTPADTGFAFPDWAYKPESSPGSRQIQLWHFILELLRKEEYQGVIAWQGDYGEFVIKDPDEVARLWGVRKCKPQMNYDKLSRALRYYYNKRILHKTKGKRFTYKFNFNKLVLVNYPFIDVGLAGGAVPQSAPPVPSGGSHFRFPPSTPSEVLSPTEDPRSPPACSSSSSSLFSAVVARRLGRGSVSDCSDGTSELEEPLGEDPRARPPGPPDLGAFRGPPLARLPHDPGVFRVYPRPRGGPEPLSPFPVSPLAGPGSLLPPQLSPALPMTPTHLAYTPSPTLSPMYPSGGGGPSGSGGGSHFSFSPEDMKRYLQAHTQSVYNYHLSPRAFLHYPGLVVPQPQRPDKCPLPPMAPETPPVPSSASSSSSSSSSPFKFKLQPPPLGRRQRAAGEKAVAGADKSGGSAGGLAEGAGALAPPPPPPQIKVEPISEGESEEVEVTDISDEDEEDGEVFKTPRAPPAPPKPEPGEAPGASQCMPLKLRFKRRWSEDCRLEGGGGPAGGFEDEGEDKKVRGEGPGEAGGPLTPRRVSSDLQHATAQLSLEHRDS
Outline: as §1

ETV3L = target: T9, ETV3L (Homo sapiens, UniProt Q6ZN32 1-361)
T9 sequence: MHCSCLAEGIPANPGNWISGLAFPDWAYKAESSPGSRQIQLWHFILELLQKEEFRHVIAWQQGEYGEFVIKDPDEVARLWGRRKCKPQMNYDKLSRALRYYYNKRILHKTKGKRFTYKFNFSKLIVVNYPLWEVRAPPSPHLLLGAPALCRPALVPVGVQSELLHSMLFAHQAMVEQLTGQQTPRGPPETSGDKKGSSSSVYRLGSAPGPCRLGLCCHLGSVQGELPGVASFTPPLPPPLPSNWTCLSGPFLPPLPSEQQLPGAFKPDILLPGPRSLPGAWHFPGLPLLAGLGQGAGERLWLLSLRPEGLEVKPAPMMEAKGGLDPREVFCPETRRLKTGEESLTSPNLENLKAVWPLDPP
Outline: as §1

ETS2 = target: T10, ETS2 (Homo sapiens, UniProt P15036 1-469)
T10 sequence: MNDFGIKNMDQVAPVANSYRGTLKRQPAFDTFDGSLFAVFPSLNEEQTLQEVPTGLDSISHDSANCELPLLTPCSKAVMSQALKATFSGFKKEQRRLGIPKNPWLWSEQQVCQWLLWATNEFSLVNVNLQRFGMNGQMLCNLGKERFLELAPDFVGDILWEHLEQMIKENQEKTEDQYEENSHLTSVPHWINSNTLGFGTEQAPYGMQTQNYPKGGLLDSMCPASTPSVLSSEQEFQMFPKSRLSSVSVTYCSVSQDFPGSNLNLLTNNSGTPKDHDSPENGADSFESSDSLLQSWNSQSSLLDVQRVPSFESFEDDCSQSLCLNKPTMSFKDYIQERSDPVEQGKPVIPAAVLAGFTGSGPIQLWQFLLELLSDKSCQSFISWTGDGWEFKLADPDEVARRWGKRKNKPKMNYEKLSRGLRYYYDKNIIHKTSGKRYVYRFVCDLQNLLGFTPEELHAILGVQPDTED
Outline: as §1

ETV3 = target: T11, ETV3 (Homo sapiens, UniProt P41162-2 1-143)
T11 sequence: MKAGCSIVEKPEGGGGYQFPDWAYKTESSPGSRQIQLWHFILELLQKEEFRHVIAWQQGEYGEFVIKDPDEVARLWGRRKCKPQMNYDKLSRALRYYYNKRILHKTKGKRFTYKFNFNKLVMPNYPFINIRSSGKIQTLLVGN
Outline: as §1

ETV6 = ETV6 (Homo sapiens, UniProt P41212 1-452)
Sequence of ETV6 (P41212 whole entry): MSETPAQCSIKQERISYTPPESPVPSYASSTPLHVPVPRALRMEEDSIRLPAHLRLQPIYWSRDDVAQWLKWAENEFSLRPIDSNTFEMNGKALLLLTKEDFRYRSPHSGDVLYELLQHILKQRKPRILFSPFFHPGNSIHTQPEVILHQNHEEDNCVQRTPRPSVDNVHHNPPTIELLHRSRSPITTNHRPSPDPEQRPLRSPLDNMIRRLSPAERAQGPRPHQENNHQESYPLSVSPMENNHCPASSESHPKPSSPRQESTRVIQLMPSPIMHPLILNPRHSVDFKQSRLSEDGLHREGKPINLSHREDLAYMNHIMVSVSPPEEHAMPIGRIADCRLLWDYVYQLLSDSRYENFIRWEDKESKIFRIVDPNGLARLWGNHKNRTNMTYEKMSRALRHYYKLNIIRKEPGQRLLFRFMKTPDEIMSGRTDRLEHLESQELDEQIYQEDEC
Outline: as §1

Sequence: TGCGGC
- binding signal (FLI1): 1.06 fold enrichment (6-mer frequency, TF over GST control)
- binding signal (ELK1): 1.04 fold enrichment (6-mer frequency, TF over GST control)
- binding signal (GABPA): 1.09 fold enrichment (6-mer frequency, TF over GST control)
- binding signal (ELF1): 1.05 fold enrichment (6-mer frequency, TF over GST control)
- binding signal (EHF): 1.07 fold enrichment (6-mer frequency, TF over GST control)
- binding signal (SPI1): 1.11 fold enrichment (6-mer frequency, TF over GST control)
- binding signal (ELK3): 1.01 fold enrichment (6-mer frequency, TF over GST control)
- binding signal (FEV): 1.02 fold enrichment (6-mer frequency, TF over GST control)
- binding signal (ETV5): 1.06 fold enrichment (6-mer frequency, TF over GST control)
- binding signal (SPIC): 1.19 fold enrichment (6-mer frequency, TF over GST control)
- binding signal (ELF4): 1.13 fold enrichment (6-mer frequency, TF over GST control)
- binding signal (ETV1): 1.08 fold enrichment (6-mer frequency, TF over GST control)
- binding signal (ERF): 1.14 fold enrichment (6-mer frequency, TF over GST control)
- binding signal (ETV3L): 1.03 fold enrichment (6-mer frequency, TF over GST control)
- binding signal (ETS2): 1.05 fold enrichment (6-mer frequency, TF over GST control)
- binding signal (ETV3): 1.03 fold enrichment (6-mer frequency, TF over GST control)
- binding signal (ETV6): 1 fold enrichment (6-mer frequency, TF over GST control)
